MCF10A rerep – induces DNA re-replication in MCF 10a normal breast cells. MCF 10A DNA re-replication, Hoechst nuclear intensity, 48 h. Potency, µM (series often up to 46.1 µM), most hits filed as activators. actives 2.9% (n = 350,000). AID 624296; note: nearly all actives have a fitted effect of over 50% in size
Gal4-VP16 FLuc – inhibits Gal4-VP16 luciferase reporter, ROR gamma counter-screen | actives 3.5% (n = 310,000) | AID 2546 | Potency, µM (titrated, usually from 53.6 µM), hits mostly inhibitors | Drosophila S2 Gal4-VP16 UAS-luciferase, luminescence, 20 h;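 note: Gal4-VP16 expression switched on by copper sulfate through the metallothionein promoter; nearly all actives have a fitted effect of over 50% in size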
RORg inh – blocks mouse ROR gamma transcriptional activity. P51450. Drosophila S2 Gal4-RORgamma UAS-luciferase reporter, 20 h. Potency, µM (highest dose often 53.6 µM), actives largely listed as inhibitors. actives 5.4% (n = 310,000). AID 2551; note: nearly all actives have a fitted effect of over 60% in size
Target sequence (P51450 whole entry, looked up, the tested form may be a part): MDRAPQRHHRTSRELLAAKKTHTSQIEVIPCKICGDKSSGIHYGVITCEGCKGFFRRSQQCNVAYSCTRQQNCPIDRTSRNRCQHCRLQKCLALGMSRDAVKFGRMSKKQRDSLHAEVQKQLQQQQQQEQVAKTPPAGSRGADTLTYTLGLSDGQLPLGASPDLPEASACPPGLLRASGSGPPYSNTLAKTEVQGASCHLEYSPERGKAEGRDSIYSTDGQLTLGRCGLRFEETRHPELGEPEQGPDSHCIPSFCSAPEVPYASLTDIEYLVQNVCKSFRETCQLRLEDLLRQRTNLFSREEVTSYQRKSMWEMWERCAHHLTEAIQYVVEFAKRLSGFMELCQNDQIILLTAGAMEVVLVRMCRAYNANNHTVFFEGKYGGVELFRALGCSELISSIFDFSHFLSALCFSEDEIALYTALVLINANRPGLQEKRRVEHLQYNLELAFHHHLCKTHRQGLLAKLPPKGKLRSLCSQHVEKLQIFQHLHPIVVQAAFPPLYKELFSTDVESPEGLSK
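Drosophila Schneider cells stably carrying a metallothionein-driven Gal4 DBD–ROR gamma fusion and a UAS-Photinus luciferase reporter were exposed to compound for 1 hr, then induced with copper sulfate (700 uM final) for 20 hr at ambient temperature before luminescence reading.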
SW480 rereplic – inducers of DNA re-replication in SW480 colon cancer cells | actives 1.8% (n = 340,000) | Potency, µM (top dose mostly 46.1 µM), actives largely listed as activators | AID 624297 | SW480 DNA re-replication, Hoechst DNA content imaging, 48 h; note: nearly all actives have a fitted effect of over 55% in size
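First, 250 cells per well were seeded. Next, compound or vehicle (23 nL) was pinned in, plates sat 48 hr at 37 C. Finally Hoechst was added for 40 min before fluorescence scanning.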
ELG1 DNA repair – ELG1-dependent DNA repair inhibition. HEK293T ELG1-luciferase reporter, luminescence, 16 h; DNA damage induced by 5-fluorouridine. Potency, µM (titrated, usually from 46.1 µM), most hits filed as inhibitors. actives 2.3% (n = 330,000). AID 504467; note: nearly all actives have a fitted effect of over 55% in size
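Reporter activity after DNA damage by 5-fluorouridine is monitored. Compound-treated cells incubate 16 hr at 37 °C, then ONE-Glo is added for 30 min before luminescence reading.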
Large screens that a line does not name were inactive. Only some compounds are listed: those with a hit (about 10% of all), similar ones and a draw of the others. Calls come from the whole dose curve; as a rule, active = well fitted curve in the direction sought with a large enough effect; inconclusive = small, poorly fitted or top-dose-only effect, or another doubt; inactive = no such curve, though single readings can be large; an effect the other way counts as inactive or inconclusive.

Cc1ccc(-c2n[nH]c(=S)n2/N=C/c2c(C)nn(-c3ccccc3)c2C)cc1	MCF10A rerep inconclusive, Gal4-VP16 FLuc inconclusive, RORg inh 6.3µM, SW480 rereplic inconclusive
CC1(C)CC(=O)N(c2cccc(Cl)c2)C(=O)C1	none
COc1ccccc1N1CCN(/N=C(\C)c2ccccc2O)CC1	none
Cc1cc(C(=O)Nc2cccc(C(=O)O)c2)c(C)o1	RORg inh inconclusive
COCCNC(=O)CCC1CCN(Cc2cccc(Oc3ccccc3)c2)CC1	SW480 rereplic inconclusive
CCCN1C=CC(=C2C(=O)c3ccccc3C2=O)C=C1	Gal4-VP16 FLuc 0.25µM, RORg inh 1.1µM, ELG1 DNA repair inconclusive
COc1cccc(CNc2ccccc2O)c1OCc1ccccc1F	MCF10A rerep inconclusive, RORg inh inconclusive, SW480 rereplic 20.6µM, ELG1 DNA repair inconclusive
COc1ccccc1CCn1c(=O)c(-c2cccc(Cl)c2)nc2cncnc21	none (no result: MCF10A rerep, SW480 rereplic, ELG1 DNA repair)
Cc1cccc(N2CC(C(=O)Nc3ccc(S(=O)(=O)N4CCCCC4)cc3)CC2=O)c1C (stereo not given)	MCF10A rerep 13µM
C[C@@H](NC(=O)c1nc[nH]c1C(=O)N[C@H](C)c1ccccc1)c1ccccc1	none (no result: Gal4-VP16 FLuc, RORg inh)
COc1ccc(/C=N/NC(=O)c2sc3nc(C)cc(C)c3c2N)cc1	MCF10A rerep 5.8µM, SW480 rereplic inconclusive
CCN1CCCC1CNCc1cccc(OC)c1OCc1ccccc1F (stereo not given)	none
C/C(CC(=O)NCc1ccccc1)=N\NC(=O)c1cnccn1	none
CCCCc1ccc(NC(=S)N2CCN(C)CC2)cc1	Gal4-VP16 FLuc inconclusive, RORg inh 11µM
CC(=O)Nc1nc(-c2ccc([N+](=O)[O-])cc2)cs1	RORg inh inconclusive
Cc1sccc1/C=N/NC(=O)c1cccc2ccccc12	MCF10A rerep inconclusive, Gal4-VP16 FLuc inconclusive, RORg inh 11µM
CN(C)C(CNC(=O)c1cccc(C(F)(F)F)c1)c1ccco1 (stereo not given)	none
CC1(C)C(Cl)C(=O)C(C(=O)c2ccccc2)C(=O)C1Cl (stereo not given)	none
Nc1ccc2ccc(O)cc2c1	MCF10A rerep 7.31µM, SW480 rereplic 18.4µM (no result: Gal4-VP16 FLuc, RORg inh, ELG1 DNA repair)
C=CCNC(=S)NNC(=O)c1cccc2ccccc12	RORg inh 1.1µM
CCOC(=O)c1sc(=S)n(C)c1NC(=O)c1cccc(Br)c1	MCF10A rerep inconclusive, ELG1 DNA repair 13µM
CC(=O)c1c(C)[nH]c(C(=O)N2CCCC(C)C2)c1C (stereo not given)	SW480 rereplic 2.3µM
N#Cc1ccccc1S(=O)(=O)N1CCN(C(=O)CCNS(=O)(=O)c2ccc(Cl)cc2)CC1	none (no result: Gal4-VP16 FLuc, RORg inh, ELG1 DNA repair)
C#CCN1C(=O)S/C(=C\c2ccc(-c3ccc(C(=O)O)cc3C)o2)C1=O	RORg inh inconclusive, ELG1 DNA repair inconclusive
CC(=O)Nc1nc(NC(=O)C(Cl)(Cl)Cl)n(-c2ccccc2)n1	Gal4-VP16 FLuc 13µM, RORg inh 7.1µM
Cc1ccc(/C(=N\O)c2oc3c(C)c4oc(=O)cc(C)c4cc3c2C)cc1	MCF10A rerep inconclusive, ELG1 DNA repair 21µM
Cc1ccc(C2(C(=O)N3CCC(n4nc(-c5ccccc5)oc4=O)CC3)CC2)cc1	MCF10A rerep 21µM
FC(F)Sc1ccc(NC(=S)NC2CCCCC2)cc1	MCF10A rerep inconclusive, Gal4-VP16 FLuc inconclusive, RORg inh 8.9µM, SW480 rereplic inconclusive, ELG1 DNA repair inconclusive
Cc1cccc(NC(=O)c2ccc([N+](=O)[O-])o2)c1C	MCF10A rerep 13µM, SW480 rereplic 7.3µM
Oc1c(CN2CCCCC2)cc(COCc2ccccc2)c2cccnc12	MCF10A rerep 16µM, Gal4-VP16 FLuc 0.0089µM, RORg inh 0.32µM, SW480 rereplic 3.2µM
COc1ccccc1C(=O)NCc1n[nH]c(=S)n1Cc1ccccc1	RORg inh inconclusive
Cn1cccc1/C=C1\SC(=S)N(NC(=O)c2ccc(F)cc2)C1=O	Gal4-VP16 FLuc 16µM, ELG1 DNA repair inconclusive
COc1cc(/C=N/Nc2nc3c(c(=O)n(C)c(=O)n3C)n2Cc2ccccc2)ccc1OC(=O)c1ccco1	MCF10A rerep inconclusive, Gal4-VP16 FLuc 18µM, SW480 rereplic inconclusive, ELG1 DNA repair 18µM
CCOC(=O)N1CCN(C(=S)Nc2ccc(C)c(C)c2)CC1	RORg inh inconclusive
Cc1ccc(/C(=N/Nc2nc3ccccc3s2)C2=C(O)c3ccccc3C2=O)cc1	MCF10A rerep inconclusive, Gal4-VP16 FLuc inconclusive, RORg inh 4.5µM, SW480 rereplic inconclusive
N#Cc1c(NC(=O)CSc2ncccn2)oc(-c2ccccc2)c1-c1ccccc1	none (no result: Gal4-VP16 FLuc, RORg inh, ELG1 DNA repair)
O=C(O)/C=C/c1cnn(-c2ccccc2)c1	Gal4-VP16 FLuc 14µM, RORg inh 7.9µM, ELG1 DNA repair inconclusive
O=C(COC(=O)c1ccccc1NCCO)NNC(=O)c1cccs1	none (no result: Gal4-VP16 FLuc, RORg inh)
CSc1ccccc1NC(=S)NC1CCCCC1	Gal4-VP16 FLuc inconclusive, RORg inh 3.55µM
Cc1ccc(OCC(=O)Nc2oc(-c3ccccc3)c(-c3ccccc3)c2C#N)cc1	MCF10A rerep 16.4µM (no result: Gal4-VP16 FLuc, RORg inh, ELG1 DNA repair)
O=[N+]([O-])c1cccc(N/N=C/c2cc([N+](=O)[O-])ccc2O)c1	MCF10A rerep inconclusive, ELG1 DNA repair inconclusive
COc1cccc(-c2nc(=S)c3c(n2CCCO)CCCC3)c1	none
Cn1c(=O)c2c(nc(NCc3ccc4c(c3)OCO4)n2Cc2ccccc2)n(C)c1=O	MCF10A rerep inconclusive, Gal4-VP16 FLuc 7.1µM, SW480 rereplic inconclusive, ELG1 DNA repair 16µM
CCOC(=O)CSc1nc2c(c(=O)[nH]c(=O)n2C)n1CCc1ccccc1	none
Cc1sc2ncnc(NCC3COc4ccccc4O3)c2c1C (stereo not given)	MCF10A rerep inconclusive, Gal4-VP16 FLuc 1µM, RORg inh inconclusive, SW480 rereplic inconclusive, ELG1 DNA repair inconclusive
Cc1n[nH]c(C)c1S(=O)(=O)N1CCCC(C(=O)NCc2ccc(F)cc2)C1 (stereo not given)	MCF10A rerep 0.73µM, Gal4-VP16 FLuc inconclusive
O=C1C(=O)N(CC2CCCO2)C(c2ccccc2[N+](=O)[O-])/C1=C(/O)c1ccccc1 (stereo not given)	RORg inh inconclusive
COc1ccc(OCC(=O)OCC(=O)c2ccc(OC)c(F)c2)cc1	ELG1 DNA repair inconclusive (no result: Gal4-VP16 FLuc, RORg inh)

Screens deposited in PubChem BioAssay by National Center for Advancing Translational Sciences (NCATS).
